# Calb FLC – C. albicans growth modulation with fluconazole. C. albicans CaCi-2 (fluconazole-resistant clinical isolate) + fluconazole, Alamar Blue growth, 48 h. growth inhibition, % (no concentration beside the values). actives 0.57% (n = 300,000);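 active = growth inhibition above about 58% in most replicates, limit read from the data, passing the limit was not always enough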;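 also: all wells also contain fluconazole at 8 µg/ml as a sub-toxic cotreatment; 0% = median of DMSO wells and 100% = median of geldanamycin control wells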
# Beta apoptosis – beta cell apoptosis inhibition | INS-1E cytokine-induced death, ATP luminescence, 48 h; percent of positive-control rescue, neutral wells zero | protection from apoptosis, % (concentration not given with the values) | actives 0.8% (n = 300,000);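 active = Every replicate reaches about 75%, or at least half do and their mean reaches it too, limit read from the data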;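 also: 0% = cytokine-treated negative control wells and 100% = positive control rescue; higher means more ATP so stronger rescue from cytokine killing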
# MPTP block – blocks calcium-induced mitochondrial swelling; AID 602449; isolated mouse mitochondria, Ca2+ swelling absorbance, 30 min; actives 1.4% (n = 360,000); inhibition, % at 10 µM;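 active = inhibition of 50% or more, scaled per plate between neutral and stimulator controls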;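 also: 0% = DMSO wells given calcium and 100% = 1 mM EGTA wells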
# Mdm2 MdmX PPI – disrupts the human Mdm2-MdmX interaction; O15151+Q00987; SaOS-2 split-luciferase Mdm2/MdmX complementation, luminescence; inhibition, % at 8 µM; actives 3% (n = 330,000);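 active = inhibition of at least 50% at 8 µM in the primary screen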
# Target sequence (O15151 whole entry, looked up): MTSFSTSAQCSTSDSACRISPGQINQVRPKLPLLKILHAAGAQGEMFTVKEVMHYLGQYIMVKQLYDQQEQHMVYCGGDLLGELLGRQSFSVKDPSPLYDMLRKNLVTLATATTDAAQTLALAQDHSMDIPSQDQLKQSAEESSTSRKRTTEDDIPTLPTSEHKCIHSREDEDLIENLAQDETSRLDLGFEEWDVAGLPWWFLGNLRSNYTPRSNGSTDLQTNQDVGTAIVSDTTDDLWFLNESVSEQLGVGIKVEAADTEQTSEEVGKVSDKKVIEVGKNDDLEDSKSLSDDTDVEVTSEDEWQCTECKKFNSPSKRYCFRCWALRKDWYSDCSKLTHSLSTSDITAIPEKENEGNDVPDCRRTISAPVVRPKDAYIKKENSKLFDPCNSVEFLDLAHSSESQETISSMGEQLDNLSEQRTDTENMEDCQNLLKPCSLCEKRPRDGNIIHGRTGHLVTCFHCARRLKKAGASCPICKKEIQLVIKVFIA
# Target sequence (Q00987 whole entry, looked up): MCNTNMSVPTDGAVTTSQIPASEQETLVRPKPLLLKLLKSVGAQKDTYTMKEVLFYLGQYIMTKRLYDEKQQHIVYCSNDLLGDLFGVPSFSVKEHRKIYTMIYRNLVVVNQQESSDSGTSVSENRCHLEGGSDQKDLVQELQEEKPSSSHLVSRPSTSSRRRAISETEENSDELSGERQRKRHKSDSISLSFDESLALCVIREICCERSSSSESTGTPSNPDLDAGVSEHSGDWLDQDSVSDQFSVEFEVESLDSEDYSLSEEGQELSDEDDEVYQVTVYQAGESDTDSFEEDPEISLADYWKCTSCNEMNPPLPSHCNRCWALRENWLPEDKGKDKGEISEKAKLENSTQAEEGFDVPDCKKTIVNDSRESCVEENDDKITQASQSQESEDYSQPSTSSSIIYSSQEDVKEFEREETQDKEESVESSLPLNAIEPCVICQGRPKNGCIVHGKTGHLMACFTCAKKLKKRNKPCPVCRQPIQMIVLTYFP
# CSC inhib – cancer stem cell inhibition. cancer stem cell-like cells viability, luminescence. inhibition, % at 7.5 µM. actives 1.1% (n = 300,000); in the data active = inhibition above about 75%; tested in HMLE shEcad cells
# SKKanGAS inh – SKKanGAS growth inhibition. S. pyogenes SKKanGAS, kanamycin growth, BacTiter-Glo, 6 h. inhibition, % at 7.5 µM. actives 1.3% (n = 300,000). AID 1662;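 active = mean replicate score, as percent of positive control median, at least 50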;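 also: strain carries kanamycin resistance gene driven by streptokinase promoter and grows in 40 µg/ml kanamycin; loss of luminescence reflects streptokinase promoter inhibition or plain growth inhibition; 0% = median of DMSO wells and 100% = positive control at its reference dose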
# Mdm2 MdmX conf – human Mdm2/MdmX binding inhibition, confirmed. shares compounds with Mdm2 MdmX PPI. luminescent assay. inhibition, % at 8 µM. actives 55% (n = 10,000). AID 489028; in the data active = inhibition above about 40%
# Full FLuc ctr – counter-screen for Mdm2/MdmX inhibitors: full-length luciferase. shares compounds with Mdm2 MdmX PPI. SaOS-2 full-length luciferase counterscreen, luminescence. inhibition, % at 8 µM. actives 77% (n = 6,200). AID 504607;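 active = mean inhibition at 8 µM reaching about 37%, which flags the compound as non-specific, limit read from the data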;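 also: p53-null SaOS-2 cells with luciferase driven by a doxycycline-inducible promoter; compound on cells about two nights before reading with doxycycline added after day one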
# An asterisk follows results filed as active; · = no result shown. The list is not random: actives were taken first. Their share in the collection is about 5.4%.
SMILES,Calb FLC,Beta apoptosis,MPTP block,Mdm2 MdmX PPI,CSC inhib,SKKanGAS inh,Mdm2 MdmX conf,Full FLuc ctr
COC(=O)C1=C(c2cc3ccccc3s2)C[C@@H]2CC[C@H]1N2C(=O)NCc1ccc(C(F)(F)F)cc1,12.7,-0.9,1.1,57.4*,59.7,32.3,18.3,·
Cc1ccc(-c2cc(-c3ccccc3)cc(-c3ccccc3)[n+]2-c2ccccc2)cc1,86.1*,121.0*,11.3,96.1*,25.3,-4.0,92.0*,12.7
Cc1ccccc1-n1c(O)c(/C=C2/C(c3ccccc3)=Nc3ccccc32)c(=O)[nH]c1=O,-2.9,15.4,38.4,56.8*,67.4,0.1,62.6*,66.3*
CC12CC[C@H]3[C@@H](CCC4(O)C[C@H](O)CCC34/C=N/NC(=O)c3ccccc3Cl)C1(O)CCC2C1=CC(=O)OC1 (some centres undefined),4.6,-2.6,-0.2,-3.3,-4.0,4.6,·,·
CCCCCC[N+](=O)[O-],·,-11.0,-0.8,14.9,-8.0,·,·,·
C[C@]12CC[C@H]3[C@@H](CC[C@]4(O)C[C@@H](O)CC[C@]34C=O)[C@@]1(O)CC[C@@H]2C1=CC(=O)OC1,·,0.0,-0.7,69.5*,101.2*,·,69.1*,28.0
O=[N+]([O-])O[C@H]1CO[C@H]2[C@@H]1OC[C@H]2O[N+](=O)[O-],·,·,-0.9,2.5,-6.9,·,·,·
CCC(C)C(=O)N[C@@H](c1ccccc1)[C@@H](O)C(=O)O[C@H]1C[C@@]2(O)[C@@H](OC(=O)c3ccccc3)C3[C@](C)(C(=O)[C@H](OC(C)=O)C(=C1C)C2(C)C)[C@@H](O)C[C@H]1OC[C@@]31OC(C)=O (some centres undefined),2.2,14.9,-2.1,62.4*,53.3,3.8,66.1*,39.2*
CC1=Nc2ccccc2/C1=C/c1c(O)n(C)c(=O)[nH]c1=O,2.4,-7.1,-0.2,-5.0,12.0,0.0,·,·
C/C=C(\C)C(=O)OC1C(C)=C2C(C1OC(=O)CCCCC)C(C)(OC(C)=O)CC(OC(=O)CCC)C1(O)C2OC(=O)C1(C)O (centres undefined),24.3,107.5*,·,82.1*,100.8*,30.6,64.5*,24.1
O=C1/C(=C/c2ccccc2)C[C@@]2(O)[C@H]3Cc4ccc(O)c5c4[C@@]2(CCN3CC2CC2)C1O5 (some centres undefined),·,·,-1.9,100.2*,·,·,100.3*,51.2*
COc1ccc(C2=NCc3nnc(C)n3-c3ccc(Cl)cc32)cc1Cl,0.4,-0.2,-0.4,64.9*,36.6,5.7,28.2,·
COC(=O)C1=C(c2cc3ccccc3s2)C[C@@H]2CC[C@H]1N2C(=O)NCC1CC1,-1.3,·,1.6,38.8,-6.3,-2.1,·,·
C[C@@H]1CC[C@@]2(NC1)O[C@H]1C[C@H]3[C@@H]4CC=C5C[C@@H](O)CC[C@]5(C)[C@H]4CC[C@]3(C)[C@H]1[C@@H]2C,78.6*,-3.5,-0.9,57.8*,8.5,-1.0,10.2,·
CCCCN=C[C@]12CCC(O)CC1(O)CCC1[C@@H]2CC[C@]2(C)[C@H](C3C=CC(=O)O3)CCC12O (some centres undefined),-0.7,-10.0,0.3,58.8*,98.6*,-3.3,69.8*,49.9*
COc1ccc2ccc(O)c(CN3CC=C(c4ccccc4)CC3)c2c1,-4.3,2.9,4.2,24.2,-12.8,19.4,·,·
CCCCCc1nc2ccccc2c(=O)n1-c1ccccc1[N+](=O)[O-],13.6,-0.3,1.5,-32.9,-3.2,4.1,·,·
COc1ccc(C2SCC(=O)Nc3c2c(C)nn3C2CCOC(C)(C)C2)cc1 (centres undefined),10.1,1.5,-0.6,-16.0,-13.8,-15.1,·,·
C[n+]1c(-c2ccccc2)c2cc(N)ccc2c2ccc(N)cc21,92.7*,97.1*,4.9,84.9*,43.8,100.2*,70.2*,13.0
COc1ccc(CN2Cc3cc(-c4cccc(F)c4)ccc3-n3nncc3C2)cc1,·,·,-2.0,·,·,·,·,·
Cn1c(NN=O)nc2ccccc21,82.4,100.3*,0.2,59.1*,114.9*,56.3*,82.5*,35.8
CC12CCC3C(CCC4(O)CC(O)CCC34C=NO)C1(O)CCC2C1=COC(=O)C1 (centres undefined),·,·,-1.2,·,·,·,·,·
Nc1ccc2ccc3cccc[n+]3c2c1,-0.2,23.0,0.4,10.0,9.0,4.0,·,·
Cc1cc(=O)oc2c(C)c(OCC(=O)N3C[C@H]4C[C@@H](C3)c3cccc(=O)n3C4)ccc12,-6.0,-2.1,0.3,29.9,-9.8,-0.6,·,·
CCOc1ccc2[nH]c(=O)c(CN(CCO)C3(c4nnnn4C4CCCCC4)CCCCC3)cc2c1,15.1,7.3,-0.7,13.6,13.8,2.4,·,·
SMILES,Calb FLC,Beta apoptosis,MPTP block,Mdm2 MdmX PPI,CSC inhib,SKKanGAS inh,Mdm2 MdmX conf,Full FLuc ctr
Cc1cccc(-n2c(O)c(/C=C3/C(c4ccccc4)=Nc4ccccc43)c(=O)[nH]c2=O)c1,28.3,19.2,23.8,53.6*,65.2,-8.2,57.0*,35.8
CC/C=C/CC(=O)N[C@@H](c1ccccc1)[C@@H](O)C(=O)O[C@H]1C[C@@]2(O)[C@@H](OC(=O)c3ccccc3)C3[C@](C)(C(=O)[C@H](OC(C)=O)C(=C1C)C2(C)C)[C@@H](O)C[C@H]1OC[C@@]31OC(C)=O (some centres undefined),2.6,·,-1.9,69.2*,63.5,-0.5,67.2*,47.6*
CN1CCN(Cc2nc3ccccc3n2C)CC1,-7.7,-2.2,1.0,10.7,-6.0,-3.9,·,·
Cc1ccc2c(c1)CC1(CN2C)C(=O)NC(=O)N(c2ccc(C)c(C)c2)C1=O (centres undefined),-1.6,-2.2,0.5,2.1,3.5,9.5,·,·
CN(C)c1ccc(-[n+]2c(-c3ccccc3)cc(-c3ccccc3)cc2-c2ccccc2)cc1,90.4*,·,1.7,89.2*,·,-4.7,94.7*,23.3
CCCCCCCCCCCCCCCC[N+](C)(C)C,102.1*,117.1*,3.8,90.0*,102.0*,102.9*,76.2*,8.8
C/C=C(\C)C(=O)N[C@@H](c1ccccc1)[C@@H](O)C(=O)O[C@H]1C[C@@]2(O)[C@@H](OC(=O)c3ccccc3)C3[C@](C)(C(=O)[C@H](OC(C)=O)C(=C1C)C2(C)C)[C@H](O)C[C@H]1OC[C@@]31OC(C)=O (some centres undefined),7.3,4.5,0.0,40.0,-10.8,9.0,·,·
Cc1cc(C)[n+](CCCC[n+]2c(C)cc(C)cc2C)c(C)c1,3.3,-0.5,-1.1,2.9,-3.1,-1.7,·,·
CC(=O)OC1CC2(O)C3CCC4CC(O)CCC4(C)C3CCC2(C)C1C1=CC(=O)OC1 (centres undefined),·,·,-1.7,·,·,·,·,·

# Screening data from PubChem BioAssay.
